Screening data deposited in PubChem BioAssay by Broad Institute.
Shown is part of a subset that was picked to be rich in hits.
Tg IFNy HTS = T. gondii growth inhibition under IFN-gamma | Toxoplasma gondii growth in IFN-gamma-treated host cells; hits give low values | activity change, negative = inhibition, % (test concentration not listed) | 3.8% of 69,000 active; in the data active = activity change below about -70%, passing the limit was not always enough;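 note: host cells are HeLa cells infected with Toxoplasma gondii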
A number is an active result; . = inactive; ! = not confirmed by another sample.

SMILES	Tg IFNy HTS
CCOc1ccc(-c2nc(Cn3nnc(C(=O)Nc4cc(C)ccc4C)c3C)c(C)o2)cc1	.
Oc1c(Cl)c2nc3ccccc3nc2c2ccccc12	-104.7
COc1ccc(S(=O)(=O)Nc2ccc3c(c2)C(=O)N([C@H](C)CO)C[C@H](C)[C@@H](CN(C)S(=O)(=O)c2ccc(Cl)cc2)OCCCC[C@@H](C)O3)cc1	.
Cc1ccc(/C=N/NC(=O)c2ccccc2Oc2ccccc2)o1	.
C[C@@H]1CN([C@H](C)CO)C(=O)c2ccccc2-c2ccccc2CO[C@@H]1CN(C)C(=O)Nc1ccc(-c2ccccc2)cc1	-74.3
Cc1ccc(NC(=O)N(Cc2ccco2)Cc2cc3cc4c(cc3[nH]c2=O)OCCO4)cc1	.
O=C(N[C@@H](CO)[C@H](O)c1ccc([N+](=O)[O-])cc1)C(Cl)Cl	.
COc1ccc(NC(=O)CN2CCC3(CC2)N=C(c2ccc(Cl)cc2)C(=O)N3)cc1	.
C[C@@H]1CN([C@H](C)CO)C(=O)c2ccccc2-c2ccccc2CO[C@H]1CN(C)C(=O)Nc1cccc(C(F)(F)F)c1	.
O=C(Cn1ncc2c(N3CCCCCC3)ncnc21)NCc1ccc2c(c1)OCO2	-97
Cc1nc(-c2cc(NCc3ccccn3)nc3[nH]ccc23)cc(C(C)C)n1	.
CCc1ccccc1-c1cccc(N2CCNCC2)n1	.
O=C(Nc1nc(-c2ccccn2)cs1)c1ccccc1CN1CCCCC1	.
Nc1nc2c(cnn2CCc2ccccc2)c2nc(-c3ccco3)nn12	.
Cc1nc(-c2ccc(Cl)cc2)sc1CCNC(=O)c1ccc(F)cc1	.
Cc1ccc(S(=O)(=O)Cc2nc(-c3ccc(C(=O)NCc4cccnc4)cc3)oc2C)cc1	-113!
CN1CCC(c2nc3ccc(Nc4ccccc4)cn3n2)CC1	.
Cc1cccc(CN2C(=O)CCC23CCN(C(=O)C2CCOC2)CC3)c1 (centres undefined)	.
O=C(Nc1ccc(Cl)cc1)OCc1cccc(COC(=O)Nc2ccc(Cl)cc2)n1	-98.5
Cc1ccc(Cl)cc1NC(=O)Cn1ncc2c(N3CCN(c4ccccn4)CC3)ncnc21	.
COc1ccc(C#Cc2cccc(-c3nc(C(=O)NCCCN4CCOCC4)cc4c3[C@@H](CCO)N(S(=O)C(C)(C)C)C4)c2)cc1OC (some centres undefined)	.
CC(C)(C)c1ccc2[nH]c3c(c2c1)CCCC3=O	-84.5
COc1ccccc1-c1noc(-c2c(O)c3cccc(Cl)c3[nH]c2=O)n1	.
CCCCNC(=O)c1nc(Nc2cccc(C)c2)c2ccccc2n1	.
COc1cccc(NC(=O)Nc2ccc3c(c2)C(=O)N(C)C[C@@H](OC)[C@H](C)CN[C@H](C)CO3)c1	.
SMILES	Tg IFNy HTS
COc1ccccc1-c1nc(C)c(-c2ccc(SCc3ccccc3)nn2)s1	.
COC(=O)Nc1nc2ccc(C(=O)c3ccc(F)cc3)cc2[nH]1	.
O=C1CC(c2ccc(O)cc2)Oc2cc(O)cc(O)c21 (centres undefined)	.
Nc1ccc2c(c1)CN(Cc1ccccc1)C2	.
COC(=O)c1cc(NS(=O)(=O)c2cccs2)ccc1Cl	.
CC[C@@H]1C(=O)N(C)c2cnc(Nc3ccc(C(=O)NC4CCN(C)CC4)cc3OC)nc2N1C1CCCC1	-76.0
O=C(Cn1ncc2c(N3CCCCC3)ncnc21)N1CCC(N2CCCCC2)CC1	.
O=C(Nc1ccc(F)cc1F)c1c(O)c2cccnc2n(-c2ccccc2)c1=O	.
Cc1ccccc1CN1CC2(CCN(C(=O)Nc3ccccc3)C2)C1	.
O=S1(=O)CCC(Cn2cc(-c3ccnc4ccccc34)nn2)C1 (centres undefined)	.
COc1cc2c(cc1CN1CCC(NC(C)=O)(c3ccc(F)cc3)CC1)CCC2	.
CN1CC2(CCN(C(=O)c3cnc(Nc4ccccc4)nc3)C2)OC1=O (centres undefined)	.
CCCN1CCC(c2cc3c(ncn3C)c(-c3ccc(OC)cc3)n2)CC1	.
CCC(CC)C(=O)N1CCC2(CC1)Nc1ccccc1-n1cccc12	.
CSc1cccc(NC(=O)N2CCCCC2CCN2CCCC2=O)c1 (centres undefined)	.
C=CCn1c(=O)c2cnc(Nc3ccc(N4CCN(C)CC4)cc3)nc2n1-c1cccc(C(C)(C)O)n1	-71
COCCN1C(=O)N(C2Cc3ccccc3C2)C(=O)C12CCN(Cc1cc3ccccc3o1)CC2	.
CCOc1ccccc1NC(=O)CSc1ccc(Cl)cc1	.
COc1ccc(-c2nc(C)c(CCNC(=O)c3ccc(Cl)cc3)s2)cc1	.
Cc1ccc(CN2C(=O)CCC23CCC(NC2CCOC2)CC3)cc1 (centres undefined)	.
O=C(NC1CC1)c1nc(C(=O)N2CCN(c3ccc(F)cc3)CC2)cs1	.
Cc1cc(Nc2ccc(NC(=O)c3ccc(Nc4ccnc5ccccc45)cc3)cc2)nc(N)n1	-78.1
CCN1C(=O)N(CCCc2cccnc2)C(=O)C12CCN(Cc1ccc3c(c1)OCCO3)CC2	.
CCCS(=O)(=O)N1Cc2nccn2CC(Cn2cncn2)C1 (centres undefined)	.
C[C@H]1CN([C@@H](C)CO)C(=O)c2ccccc2-c2ccccc2CO[C@H]1CN(C)C(=O)NC1CCCCC1	.
SMILES	Tg IFNy HTS
CC(C)(C)[S@](=O)N1Cc2cc(C(=O)NC3CCC3)nc(-c3cccc(Br)c3)c2[C@@H]1CCO	-75
CSCCNC(=O)Nc1ccc(Cl)cc1	.
Cc1nc(NCC2CC2)nc2c1COCC21CCN(C(=O)c2cccnc2)C1 (centres undefined)	.
CN(C)C(=O)CC1CC2(CCN(C(=O)C3CCOCC3)CC2)Oc2ccccc21 (centres undefined)	.
Cc1cccc(-c2nc(C)c(CCNC(=O)c3cccc([N+](=O)[O-])c3)s2)c1	.
O=C(NC1CCC1)[C@H]1C[C@H]2CN(Cc3ccc(Cl)cc3)C[C@H]1O2	-93
Cc1ccc(N2CCC3(CC2)OCC(=O)NC3C)nn1 (centres undefined)	.
Cc1cc(CC(C)Nc2nc(-c3cccnc3)nc3c2CNC3)n[nH]1 (centres undefined)	.
Cc1ccc(C(=O)N2CCC3(CC2)COC(COc2cccnc2)C3)o1 (centres undefined)	.
Cn1cc(CCC(=O)N2CCC(c3n[nH]c(=O)n3-c3ccccc3)CC2)cn1	.
CCCNC(=O)c1cc(-c2csc(-c3cnccn3)n2)n2ccccc12	.
COC(=O)c1cc2n(n1)CCCN(C(=O)Cc1cn3ccsc3n1)C2	.
FC(F)(F)c1cccc(OCc2ccc(-c3ncns3)cc2)c1	.
COc1cccc(-c2nc(C)c(-c3ccc(SCc4ccc(Cl)c(Cl)c4)nn3)s2)c1	.
CC(=O)N1CCc2cc(NCc3cn(CCN4CCOCC4)c4ccccc34)ccc21	.
CC(O)c1cccc(-c2cc(NC3CCNCC3)nc3[nH]ccc23)n1 (centres undefined)	-93
O=C(NCc1cnn2ccccc12)c1ccccc1N1CCS(=O)(=O)CC1	.
CSc1ccc(C2c3[nH]c4ccccc4c3CCN2C(=O)c2ccncc2)cc1 (centres undefined)	.
COc1cc(C)ccc1CN1CCc2onc(Nc3cccc(F)c3)c2C1	.
OC(Cn1c(=NC2CCCCC2)sc2ccccc21)c1ccccc1 (centres undefined)	-72.0
CC(C)(CNC(=O)C1CC2(CCNCC2)CN1)N1CCc2ccccc2C1 (centres undefined)	.
CC(C)Cc1cc(C(=O)N2CCOC(CCN(C)C)C2)on1 (centres undefined)	.
CC(=O)N1CCC2(CCOCC2NC(=O)c2ccccc2)CC1 (centres undefined)	-93.3
CN(C)c1ccc(Br)c(F)c1C#N	.
COc1ccc(-c2nc(Nc3ccc(C)c(F)c3)c3ccccc3n2)cc1	.
SMILES	Tg IFNy HTS
CC(=O)Nc1ccc(-c2ccccc2CO)c2cccnc12	.
CC(C)CN(C[C@@H](O)[C@H](Cc1ccccc1)NC(=O)O[C@H]1CCOC1)S(=O)(=O)c1ccc(N)cc1	.
COc1ccc(C#Cc2cccc(-c3nc(C(=O)Nc4ccc(-c5ccccc5)cc4)cc4c3[C@@H](CCO)N(S(=O)C(C)(C)C)C4)c2)cc1OC (some centres undefined)	-71
COc1cc(OC2CCN(C)CC2)ccc1Nc1ncc2c(n1)n(C1CCCC1)c(=O)n2C	.
CCOCCCNC(=O)c1nc(Nc2ccc(CC)cc2)c2ccccc2n1	.
COCCN1C(=O)CCc2cc(NS(=O)(=O)c3ccc(OC)c(OC)c3)ccc21	.
COc1cc(N2CC[C@@H](O)[C@@H]2Cc2ccccc2)ncn1	.
CCOc1cccc2sc(NC(=O)CCn3c(=O)oc4cc(Cl)ccc43)nc12	.
Cn1ccc2c(-c3ccc(C(=O)O)cn3)ccnc21	.
Cc1cccc(CNC(=O)c2cc3cc(S(=O)(=O)N(C)C)ccc3n2Cc2ccncc2)c1	.
Cc1ccc(-c2cc(O)c3c(c2)CN(C(=O)CCN2CCCO2)CCO3)s1	-75
